Measured values as given in PubChem BioAssay (EPA / NIEHS).
Active and inactive are the calls of the source. The calls were made as follows: active = hit-call score of the fitted dose curve at least 0.9, where 1 is the maximum; inactive = score below 0.9.

The molecules below were run on DNA damage-inducible transcript 3 (DDIT3), DDIT3 (gene 1649) (assay: LTEA_HepaRG_DDIT3: Life Technologies and Expression Analysis (LTEA) Assay for DNA damage-inducible transcript 3 (DDIT3) using HepaRG (AID 2283488)). Details: mRNA level, 48 h; actives raise or lower the signal.
Protocol: LTEA_HepaRG is a cell based, multiplexed-readout assay that uses HepaRG, a human liver cell line, with measurements taken at 48 hours after chemical dosing on a 96-well plate.LTEA_HepaRG_DDIT3 is one of 102 assay component(s) measured in the LTEA HepaRG cell culture assay. It is a marker of Oxidative Stress.Data from the assay component LTEA_HepaRG_DDIT3 was analyzed into 1 endpoint. This assay endpoint, LTEA_HepaRG_DDIT3, was analyzed with bidirectional fitting relative to DMSO as the negative control and baseline of activity. Using a type of inducible reporter, measures of mRNA induction for gain or loss-of-signal activity can be used to understand regulation of transcription factor activity. To generalize the intended target to other relatable targets, this assay endpoint is annotated to the dna binding intended target family, where the subfamily is basic leucine zipper.
A total of 1060 chemcials from the ToxCast library were tested in eight-point concentration-response experiments. Cell culture and cytotoxicity assays were conducted at Thermo Fisher Scientific's Custom Services facility (Madison, WI). A single lot of human HepaRG cells (Thermo Fisher Scientific, Frederick, MD) was used for the cell culture experiments. 96-well format collagen type I coated plates of human HepaRG cells were prepared using established methods. Briefly, cryopreserved HepaRG cells were thawed, plated at a density of approximately 100,000 cells/well in HepaRG Thaw, Plate, and General Purpose media (HPRG770, Thermo Fisher Scientific), and incubated for 48 hours. 0.5% DMSO was selected as vehicle control to balance the requisite need of DMSO in HepaRG cultures to maintain differentiation (for example, baseline metabolism, proportions of hepatocytes vs. cholangiocytes), while enabling further hepatic receptor pathway activation (for example, PXR and CAR) in response to chemical exposure. 48 hours after plating, the culture medium was replaced with HepaRG Serum-Free Incudtion Media. Cells were exposed to each test chemical in duplicate and maintained in CO2 incubators for another 48 hours. Chemical plates were thawed to room temperature and 200x concentrations of treatment groups were prepared. 8-point conentration-reponse curves were made with the highest exposure at 100 uM, followed by half-log dilutions, all in 0.5% DMSO. Each test plate contained variouse controls, induction positive controls (1mM phenobarbital), cytotoxicity positive controls ([…] aflatoxin B1), vehicle controls (0.5% DMSO), and total lysis controls (0.5% DMSO). Cell morphology images were taken using an Essen IncuCyte FLR automated microscope, with six 96-well plates imaged in about 24 minutes. Images were captured and exported and JPEG files. Spent culture media was transfered to black-well plates for the LDH assay, and remaining media was sorted at -80 C for later use. Cells were treated with RLT buffer and frozen until shipped for gene expression analysis. Total RNA was isolated from the cell suspension in 75 uL of Buffer RLT (Qiagen, Germantown, MD 20874) by Quintiles/Expression Analysis (Durham, NC) using a custom isolation procedure. Total RNA from each plate well was transferred to a preamplification plate. Fluidigm's 96.96 Dynamic ArrayTM (Fluidigm, Amsterdam, the Netherlands) technology was used for gene expression analyses by quantitative reverse transcription polymerase chain reaction (qRT-PCR, performed by Quintiles/Expression Analysis, Durham, NC)89. Standard TaqManTM Assays (Applied Biosystems/ThermoFisher Scientific, Foster City, CA) were used to assess the expression of 93 genes selected based on their selectivity and sensitivity to important hepatic receptors known to be modulated by environmental chemicals; importance in human hepatocyte functionality; and hepatotoxicity. […]
In the case of `Cc1cccc([N+](=O)[O-])c1C`, the outcome is reported as “inactive”. In the case of `O=c1[nH]cc(F)c(=O)[nH]1`, the outcome is reported as “inactive”. For `O=c1c(O)c(-c2ccc(O)c(O)c2)oc2cc(O)cc(O)c12`, the outcome was “inactive”. `Cc1ccc(C(C)C)c(O)c1` was tested, and the outcome was “inactive”. `COc1ccc2c(c1)c(CC(=O)O)c(C)n2C(=O)c1ccc(Cl)cc1` was tested, and the outcome was “inactive”. `C=CCOC(=O)c1ccccc1C(=O)OCC=C` was tested, and the outcome was “inactive”. `C=CCc1ccc(O)c(OC)c1` was tested, and the outcome was “inactive”. With `CCCCCCOCCO` the outcome was “inactive”. For `CCCCCCCCCCO`, the outcome was “inactive”. With `CCCCCCC(=O)OCC` the outcome was “inactive”. For `Cc1ccc2ncccc2c1`, the outcome was “inactive”. `C[C@]12C=CC(=O)C=C1CC[C@@H]1[C@@H]2C(=O)C[C@@]2(C)[C@H]1CC[C@]2(O)C(=O)CO` was tested, and the outcome was “inactive”. With `CCCCN(CCCC)CCCC` the outcome was “inactive”. For `Nc1ccc(S(=O)(=O)c2ccc(N)cc2)cc1`, the outcome was “inactive”. In the case of `Oc1ccc2ccccc2c1N=Nc1ccccc1`, the outcome is reported as “inactive”. In the case of `FC(F)(F)C(F)(F)C(F)(F)C(F)(F)C(F)(F)C(F)(F)CCI`, the outcome is reported as “inactive”. With `CCOc1ccc2c(c1)C(C)=CC(C)(C)N2` the outcome was “inactive”. `CC1=C(/C=C/C(C)=C/C=C/C(C)=C/CO)C(C)(C)CCC1` was tested, and the outcome was “inactive”. For `CCCCCCCCCCCCCCCCCC(=O)O`, the outcome was “inactive”. `CCc1c(C(=O)NN2CCCCC2)nn(-c2ccc(Cl)cc2Cl)c1-c1ccc(Br)cc1` was tested, and the AC50 was 32.5 µM (active). `CCOC(=O)CCC(=O)OCC` was tested, and the outcome was “inactive”. `CCCc1cc(=O)[nH]c(=S)[nH]1` was tested, and the outcome was “inactive”. `Cc1ccc(Cl)cc1` was tested, and the outcome was “inactive”. For `OC[C@@H](O)[C@@H](O)[C@H](O)[C@H](O)CO`, the outcome was “inactive”. With `O=C(OCCCCCOC(=O)c1ccccc1)c1ccccc1` the AC50 was 1.38 µM (active). In the case of `CCCCCCCCCCCC(=O)OC`, the outcome is reported as “inactive”. `Nc1nc(N)c2nc(CNc3ccc(C(=O)N[C@@H](CCC(=O)O)C(=O)O)cc3)cnc2n1` was tested, and the outcome was “inactive”. With `COC(=O)c1ccc(O)cc1` the outcome was “inactive”. For `CCOC(=O)C(C)(C)Oc1ccc(Cl)cc1`, the outcome was “inactive”. For `CC1(C)NC(=O)NC1=O`, the outcome was “inactive”. With `NC(=O)Cn1c(=O)cc(CCN2CCN(c3nccc4sccc34)CC2)c2ccc(F)cc21` the AC50 was 65.2 µM (active). For `COc1ccc(S(=O)(=O)N2C(=O)[C@@](c3ccccc3OC)(N3C[C@H](O)C[C@H]3C(=O)N(C)C)c3cc(Cl)ccc32)c(OC)c1`, the AC50 was 73.8 µM (active). With `CN1CCCC1=O` the outcome was “inactive”. `Cc1cc(=O)[nH]c(=S)[nH]1` was tested, and the outcome was “inactive”. With `CC1(C)CC(N=C=O)CC(C)(CN=C=O)C1` (stereo not given) the outcome was “inactive”. `CCNc1cccc(C)c1` was tested, and the outcome was “inactive”. With `COc1ccc(C)cc1N` the outcome was “inactive”. `CN1CCN(Cc2cc(-c3ccc4[nH]c(=O)oc4c3)co2)[C@@H](c2ccc(F)cc2)C1` was tested, and the outcome was “inactive”. With `Cc1ccc(C)c(O)c1C` the outcome was “inactive”. With `CNCc1cc(F)ccc1Oc1ccc(Cl)c(Cl)c1` the AC50 was 77 µM (active).
